The list is not random: actives were taken first. Their share in the collection is about 21%.
CHX counter = Cycloheximide Counterscreen for Small Molecule Inhibitors of Shiga Toxin. max response, %. cell reporter, cycloheximide protein synthesis inhibition counterscreen. actives 12% (n = 300,000). AID 2314, 2010; in the data active = max response mostly above about 13%, no sharp cut-off; inactive = mostly below about 14%; note: read at 38.3 µM for the half of the compounds with a filed dose; 0% is about no effect
Pf growth 96h = Primary qHTS for delayed death inhibitors of the malarial parasite plastid, 96 hour incubation. AID 504834, 2011. P. falciparum luciferase reporter growth, 96 h. actives 6.9% (n = 320,000). Potency, µM (top dose mostly 28.7 µM), for the others: at the highest dose activity change, negative = inhibition, hits mostly inhibitors; note: potency is the fitted concentration of half-maximal effect; % is set by controls: 0 for no effect and ±100 for the full control effect
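Readout is luminescence from an integrated firefly luciferase in P. falciparum. Red cells, 2% hematocrit and 0.05% parasitemia final, were cultured with compound through two parasite generations (96 hours) at 37 C, 5% CO2.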
Shiga toxin inh = A qHTS for Small Molecule Inhibitors of Shiga Toxin | Vero cells, Shiga toxin protein synthesis inhibition reporter | inhibition, % at 38.7 µM | actives 9.2% (n = 290,000) | AID 2315, 2010; in the data active = inhibition mostly above about 28%, no sharp cut-off; inactive = mostly below about 43%; note: 0% is about no effect
Pf growth 48h = Primary qHTS for delayed death inhibitors of the malarial parasite plastid, 48 hour incubation; P. falciparum luciferase growth in erythrocytes, 48 h; actives 5.9% (n = 310,000); Potency, µM (titrated, usually from 28.7 µM), inactives show top-dose activity change, negative = inhibition, actives largely listed as inhibitors; AID 504832, 2011; note: potency is the fitted concentration of half-maximal effect; % is set by controls: 0 for no effect and ±100 for the full control effect
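Erythrocytes infected with P. falciparum carrying an integrated firefly luciferase reporter (2% hematocrit, 0.1% parasitemia final) were exposed to compounds in RPMI 1640 with 0.5% Albumax at 37 C, 5% CO2. Growth inhibition was scored as reduced luminescence.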
Sm TGR block = qHTS Assay for the Inhibitors of Schistosoma Mansoni Peroxiredoxins; purified TGR, DTNB reduction, TNB absorbance 405 nm; Potency, µM (titrated, usually from 114 µM), for inactives: at the top dose activity change, negative = inhibition, actives largely listed as inhibitors; Schistosoma mansoni thioredoxin glutathione reductase (TGR), Q962Y6; actives 3% (n = 360,000); note: potency is the fitted concentration of half-maximal effect; % is set by controls: 0 for no effect and ±100 for the full control effect; nearly all actives have a fitted effect of over 60% in size
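TGR 20 nM + NADPH 100 uM (dispensed conc.), cpd preinc 15 min RT; start with NADPH (500 uM addition) then DTNB (15 mM addition). Kinetic TNB absorbance, 405 nm filter. Four-parameter Hill fit across titration.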
NS1 inh = qHTS Assay for Inhibitors of Influenza NS1 Protein Function; Potency, µM (highest dose often 46.1 µM), inactives show at the top dose activity, positive = more growth; actives 0.4% (n = 270,000); calls by dose curve; note: potency is the fitted concentration of half-maximal effect; actives are rising curves; nearly all actives have a fitted effect of over 50% in size
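Growth recovery, yeast-based: influenza A NS1 expressed in S. cerevisiae causes slow growth, and suppressors are detected by OD600. The parent strain without NS1 is used as positive control.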
Starred values were filed as active, the others as inactive; ? = inconclusive; · = no result given; [ ] = another dose, or the depositor's remark. Unless noted, calls come from the whole dose curve; as a rule, active = well fitted curve in the direction sought with a large enough effect; inconclusive = small, poorly fitted or top-dose-only effect, or another doubt; inactive = no such curve, though single readings can be large; an effect the other way counts as inactive or inconclusive.

SMILES	CHX counter	Pf growth 96h	Shiga toxin inh	Pf growth 48h	Sm TGR block	NS1 inh
CCC(C)C(=O)OCC1(c2ccc(C)cc2OC(=O)C(C)C)CO1 (centres undefined)	-5	22%	-3	28%	-24%	-6%
Cc1ccc2nc(SCC(=O)NC(=O)NCc3ccco3)[nH]c2c1	13*	·	13	?	?	3%
O=C(CC12CC3CC(CC(C3)C1)C2)N/N=C/c1ccncc1	-3	?	-8	?	-4%	-19%
O=S(=O)(c1ccc(F)cc1)N1CCN(CCc2ccccc2)CC1	-1	?	-10	34%	4%	-9%
COCCn1c(-c2ccc(C)cc2)nc2oc3cc(OC)ccc3c(=O)c2c1=O	-1	?	-4	4.1µM*	-12%	-6%
CCOc1ccc(-c2nnn(CC(=O)NCc3ccco3)n2)cc1	26*	?	28	29%	2%	-9%
COc1ccc(NC(=O)Cn2nnc(C(=O)NCc3ccccc3Cl)c2N)cc1Cl	·	·	·	·	-3%	·
CCOc1ccccc1/C=N/NC(=O)c1ccc(Cn2cc([N+](=O)[O-])cn2)o1	-2	16%	-6	15%	-25%	11%
CCC(=O)N1CCN(c2ccc(NC(=O)c3ccc4c(c3)OCCO4)cc2)CC1	19*	106%	36	-11%	7%	·
O=C(CSc1nnc(CNC(=O)c2ccccc2F)o1)NC1CCCC1	2	?	18	3%	1%	4%
O=C(Nc1ccccc1Cl)C1CCN(c2nc3ccccc3[nH]2)CC1	·	·	·	·	3%	·
Cc1noc(-c2ccc(N3CCC(C)CC3)c([N+](=O)[O-])c2)n1	·	·	·	·	-10%	·
Cn1c(SCc2cccc([N+](=O)[O-])c2)nc2c(c1=O)SCC2	-4	3.7µM*	-4	?	0%	·
Cc1ccc(NC(=S)N(Cc2cccc(Br)c2)CC2CCC(C(=O)O)CC2)cc1Cl (centres undefined)	9	-5%	-13	-7%	8%	·
COCCN(C(=O)Cn1c(C(F)(F)F)nc2ccccc21)c1c(N)n(Cc2ccccc2)c(=O)[nH]c1=O	-2	15µM*	-1	?	6%	-3%
CCc1ccc(NCc2cc3cc4c(cc3n(CC(=O)Nc3ccccc3OC)c2=O)OCCO4)cc1	·	·	·	·	-31%	·
COc1cccc2cc(C(=O)N3CCN(c4ncccn4)CC3)c(=O)oc12	14*	·	15	8%	-6%	3%
CC(=O)SC1CC(=O)N(c2ccc(C(C)(C)C)cc2)C1=O (centres undefined)	4	36%	11	24%	?	6%
CC#CCCC(=O)N1C=Cc2ccccc2C1C#N (centres undefined)	-2	0%	-5	2.3µM*	?	-3%
CC(C)NC(=O)CSc1nc2ccccc2n1CC(=O)N(C(C)C)C(C)C	20*	4.1µM*	46*	5%	3%	·
N/C(=N\OC(=O)CCC1CCCC1)c1ccncc1	20*	?	80	-1%	·	2%
CC1(C)CC(=O)C2=C(C1)c1c(ccc3ccccc13)NC2c1cc([N+](=O)[O-])cc([N+](=O)[O-])c1O (centres undefined)	4	-2%	20	?	-18%[57.1 µM]	?
CCCC(CCC)c1nc2ccncc2[nH]1	-1	2%	16	-16%	1%	·
COc1ccc(C2c3c(ncn(CCN4CCOCC4)c3=N)Oc3ccc4ccccc4c32)cc1OC (centres undefined)	-2	0.59µM*	-25	4.1µM*	-23%	7%
Cc1cc(NS(=O)(=O)c2c(C)[nH]c(=O)[nH]c2=O)ccc1Br	8	?	19	17%	-5%	2%
SMILES	CHX counter	Pf growth 96h	Shiga toxin inh	Pf growth 48h	Sm TGR block	NS1 inh
Cc1coc2cc3oc(=O)c(CCC(=O)NCCCN4CCOCC4)c(C)c3cc12	-1	-10%	4	2%	-19%	10%
CCn1ncc(CNC(=O)c2cccc([N+](=O)[O-])c2)c1C	4	3%	9	7%	-2%	1%
O=C(N/N=C/c1cccs1)c1ccc2ccccc2c1	54*	20%	109*	-11%	2%	-44%
COc1ccc(C2CC(c3cccs3)=NN2C(=O)CCl)cc1OC (centres undefined)	29*	?	42*	?	4.5µM*	-2%
Cc1ccc(NC(=O)Cc2n[nH]c(=O)c3ccccc23)cc1S(=O)(=O)N1CCCCCC1	·	?	·	?	2%	·
Cc1cc(OCCn2c(CCNC(=O)C3CCCCC3)nc3ccccc32)ccc1Cl	-8	·	-9	·	-12%	·
COc1ccccc1CNC(=O)c1cccc(-c2ccc(C)c3ccccc23)n1	11	15µM*	-13	?	-17%	0%
O=C(Cc1nnc(NC(=O)c2ccccc2)s1)N/N=C/c1ccco1	-1	17%	-16	29%	0%	14%
COc1ccc2c(c1)/C(=N/OC(=O)c1cccs1)CCC2	42*	25%	43	2%	6%	·
Cc1ccc(NC(=O)c2ccc(CNS(=O)(=O)c3ccc4c(c3)C(C)(C)C(=O)N4C)cc2)cc1C	·	·	·	·	1%	·
Fc1ccc(C[n+]2c(-c3ccccc3)cc(-c3ccccc3)cc2-c2ccccc2)cc1	·	0.37µM*	·	0.93µM*	-4%	·
Cc1cc(NC(=O)c2ccccc2Cl)ccc1NC(=O)c1ccccc1	·	·	·	·	57%	·
Cn1c(=O)c2c(SCC(=O)NCc3ccco3)nc(-c3ccccc3F)nc2n(C)c1=O	·	·	·	·	-1%	·
CCOc1cc(/C=C2\C(=N)N3N=CSC3=NC2=O)ccc1OS(=O)(=O)c1ccccc1	5	-21%	11	4%	-2%	0%
O=C(Nc1nccs1)c1ccc(-c2ccc(F)c(Cl)c2)o1	45*	4%	102*	?	?	-2%
O=C(NNC1=NCCCCC1)Nc1ccc(Cl)cc1	23*	43%	23	28%	8%	-1%
CSc1nsc(N/N=C/c2ccc3c(c2)OCO3)c1C#N	41*	10%	84*	374%	67%	·
CC(=O)Nc1ccc(NC(=O)c2cc(-c3cc(C)c(C)cc3O)n[nH]2)cc1	2	?	43	1µM*	-11%	10%
Cc1ccc(S(=O)(=O)N2CCN(C(=O)CCc3nc4ccccc4c(=O)[nH]3)CC2)c(C)c1	·	12µM*	·	?	6%	·
O=C(Nc1ccon1)c1csc2ccccc12	9.7*	·	31	-9%	-11%	-35%
N#C/C(=C\c1c[nH]c2ccccc12)c1nnc2n1CCCCC2	3	?	7	4%	7%	5%

Bioassay records (PubChem)
